Values without a mark were called inactive. Inconclusive results are not listed. Active and inactive are the calls of the source. Unless noted, calls come from the whole dose curve; as a rule, active = well fitted curve in the direction sought with a large enough effect in the repeat runs; inconclusive = weak or mixed curves; inactive = no such curve, though single readings can be large; an effect the other way counts as inactive or inconclusive.

Assay [1] is described as follows: qHTS assay to test for compound auto fluorescence at 535 nm (green) in HEK293 cells (AID 720680).
Assay [2] can be described thus: qHTS assay to test for compound auto fluorescence at 460 nm (blue) in HEK293 cell free culture (AID 720681). In a few lines:
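Test compounds were pinned into cell-free culture medium (DMEM with 10% FBS) and fluorescence was read directly at Ex/Em 405/460 nm. Signals were expressed as fluorescence equivalents of triamterene, with DMSO vehicle as control.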

Assay [3] in a line: qHTS assay to test for compound auto fluorescence at 535 nm (green) in HEK293 cell free culture (AID 720682). In a few lines: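 Measurement is a direct plate read of green fluorescence (485 nm in, 535 nm out) after compound addition to serum-supplemented DMEM lacking cells, with fluorescein used to express intensities.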
The nature of assay [4]: qHTS assay to test for compound auto fluorescence at 590 nm (red) in HEK293 cell free culture (AID 720683). In a few lines: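 Tox21 10K library compounds were pinned into cell-free DMEM with 10% FBS and fluorescence was read at excitation 540 nm. Activity is expressed as Rose Bengal sodium equivalency.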
Assay [5] can be described thus: qHTS assay to test for compound auto fluorescence at 590 nm (red) in HepG2 cell free culture (AID 720684). A digest of the protocol:
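Ex 540 / Em 590 nm read of compound in cell-free MEM (10% FBS). Rose Bengal sodium reference.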

The nature of assay [6]: qHTS assay to test for compound auto fluorescence at 460 nm (blue) in HepG2 cell free culture (AID 720685). A digest of the protocol: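 Cell-free plates of MEM plus 10% FBS received 23 nL compound or DMSO vehicle; blue-channel (405/460 nm) intensity scored against triamterene as reference fluorophore.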
The nature of assay [7]: qHTS assay to test for compound auto fluorescence at 535 nm (green) in HepG2 cell free culture (AID 720686).
A short description of assay [8]: qHTS assay to test for compound auto fluorescence at 460 nm (blue) in HepG2 cells (AID 720687). A digest of the protocol:
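Cells (2,000/well in MEM with 10% FBS) attached overnight at 37 C, then were exposed to compound or DMSO for 1 hr at 37 C, 5% CO2. Fluorescence read at Ex/Em 405/460 nm, expressed as triamterene-equivalent signal.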

Assay [9] has as its target Glucocorticoid receptor (Homo sapiens) (UniProt P04150). Briefly: qHTS assay to identify small molecule agonists of the glucocorticoid receptor (GR) signaling pathway (AID 720691; active = well fitted activation curve with a large enough effect in the signal ratio in the repeat runs, not every such curve was filed as active; the % refers to the signal ratio). A digest of the protocol: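 Compounds in DMSO, alongside positive controls, were added to GR-bla HeLa reporter cells and incubated 18 h at 37 C; GRE-driven beta-lactamase was detected by fluorescence after 2 h with FRET substrate at room temperature.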

The target is the same in assay [10]. Kind of assay: qHTS assay to identify small molecule antagonists of the glucocorticoid receptor (GR) signaling pathway (AID 720692; active = well fitted inhibition curve with a large enough effect in the signal ratio in the repeat runs, not every such curve was filed as active; the % refers to the signal ratio). A digest of the protocol: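 In a 1536-well cell format, compounds were added 4 h after seeding GR-bla HeLa cells, together with dexamethasone at 5 nM final; reporter activity was measured by FRET-substrate fluorescence following 18 h at 37 C.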

The nature of assay [11]: qHTS assay to identify small molecule antagonists of the glucocorticoid receptor (GR) signaling pathway - cell viability counter screen (AID 720693). Note: nearly all actives have a fitted effect of over 55% in size.
A short description of assay [12]: qHTS assay for identifying genotoxic compounds that show differential cytotoxicity against isogenic chicken DT40 cell lines with known DNA damage response pathways - wild type cell line (AID 743012). Note: nearly all actives have a fitted effect of over 60% in size. Note: potency is the fitted concentration of half-maximal effect. In a few lines:
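Viability of DNA repair-proficient chicken DT40 cells was assessed by CellTiter-Glo luminescence following 40 h compound exposure at 37 C/5% CO2.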

A short description of assay [13]: qHTS assay for identifying genotoxic compounds that show differential cytotoxicity against isogenic chicken DT40 cell lines with known DNA damage response pathways - Rev3 mutant cell line (AID 743014). Note: nearly all actives have a fitted effect of over 55% in size. Note: potency is the fitted concentration of half-maximal effect.
Assay [14] can be described thus: qHTS assay for identifying genotoxic compounds that show differential cytotoxicity against isogenic chicken DT40 cell lines with known DNA damage response pathways - Rad54/Ku70 mutant cell line (AID 743015). Note: nearly all actives have a fitted effect of over 60% in size. Note: potency is the fitted concentration of half-maximal effect.
Assay [15] can be described thus: qHTS assay to identify small molecule antagonists of the androgen receptor (AR) signaling pathway - cell viability counter screen (AID 743033; note: nearly all actives have a fitted effect of over 45% in size).
The nature of assay [16]: qHTS assay to identify small molecule antagonists of the androgen receptor (AR) signaling pathway using the MDA cell line - cell viability counter screen (AID 743041; note: nearly all actives have a fitted effect of over 45% in size; note: potency is the fitted concentration of half-maximal effect). A digest of the protocol:
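In this qHTS counter assay, fluorescence intensity after CellTiter-Fluor addition indicated viability of MDA-kb2 AR-luc cells given compounds and R1881 for 16 h at 37C.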

The target of assay [17] is Androgen receptor (Homo sapiens) (UniProt P10275). Kind of assay: qHTS assay to identify small molecule antagonists of the androgen receptor (AR) signaling pathway (AID 743035; active = well fitted inhibition curve with a large enough effect in the signal ratio in the repeat runs, not every such curve was filed as active; the % refers to the signal ratio; note: potency is the fitted concentration of half-maximal effect). A digest of the protocol:
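Reporter HEK293 cells were exposed to compounds and R1881 overnight (16 h, 37C); beta-lactamase activity was then quantified by FRET fluorescence.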

Assay [18] shares this target. Kind of assay: qHTS assay to identify small molecule agonists of the androgen receptor (AR) signaling pathway (AID 743036; active = well fitted activation curve with a large enough effect in the signal ratio in the repeat runs, with a control signal flat, not every such curve was filed as active; the % refers to the signal ratio). A digest of the protocol:
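Beta-lactamase under UAS control, stably integrated in HEK293 GripTite cells, reports receptor activation. After 16 h compound treatment, cells received FRET substrate for 2 h at room temperature before fluorescence reading.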

Assay [19] has the same target. Kind of assay: qHTS assay to identify small molecule agonists of the androgen receptor (AR) signaling pathway using the MDA cell line (AID 743040; note: nearly all actives have a fitted effect of over 20% in size). A digest of the protocol: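 Cell-based luciferase reporter: MDA-kb2, MMTV promoter (AR + GR response elements). 16 h compound exposure at 37C; ONE-Glo, 30 min RT, luminescence.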
Assay [20] shares this target. Kind of assay: qHTS assay to identify small molecule antagonists of the androgen receptor (AR) signaling pathway using the MDA cell line (AID 743042; note: nearly all actives have a fitted effect of over 55% in size; note: potency is the fitted concentration of half-maximal effect). In a few lines: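 MDA-kb2 cells (human breast carcinoma, stably carrying an MMTV-luciferase reporter responsive to AR and GR) were plated at 3,000 cells/well and preincubated 5 hr at 37C, then given compound plus R1881 agonist for 16 h. ONE-Glo luminescence was read.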
% is set by controls: 0 for no effect and ±100 for the full control effect.

Sequence of Glucocorticoid receptor (Homo sapiens) (P04150 whole entry, looked up): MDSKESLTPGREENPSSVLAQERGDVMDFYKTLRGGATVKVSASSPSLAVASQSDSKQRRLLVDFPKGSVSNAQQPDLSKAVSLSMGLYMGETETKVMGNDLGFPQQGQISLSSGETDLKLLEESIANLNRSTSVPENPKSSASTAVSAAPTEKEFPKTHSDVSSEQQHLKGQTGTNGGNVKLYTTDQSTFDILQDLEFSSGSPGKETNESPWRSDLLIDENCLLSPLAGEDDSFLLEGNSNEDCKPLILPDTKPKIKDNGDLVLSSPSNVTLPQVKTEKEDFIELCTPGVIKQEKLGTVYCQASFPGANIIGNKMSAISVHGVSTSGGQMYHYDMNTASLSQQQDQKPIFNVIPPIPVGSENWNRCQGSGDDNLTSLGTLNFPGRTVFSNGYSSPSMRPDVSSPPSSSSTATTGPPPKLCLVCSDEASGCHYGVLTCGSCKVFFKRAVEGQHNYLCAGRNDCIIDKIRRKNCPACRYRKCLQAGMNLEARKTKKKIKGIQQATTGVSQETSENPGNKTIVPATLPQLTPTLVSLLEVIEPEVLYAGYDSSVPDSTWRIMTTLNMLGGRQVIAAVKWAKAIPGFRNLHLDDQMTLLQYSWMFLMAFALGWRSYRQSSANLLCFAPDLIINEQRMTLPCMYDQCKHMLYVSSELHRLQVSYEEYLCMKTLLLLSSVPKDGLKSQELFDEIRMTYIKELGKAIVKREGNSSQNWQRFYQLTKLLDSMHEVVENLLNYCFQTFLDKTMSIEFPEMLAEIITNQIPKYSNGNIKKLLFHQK
Sequence of Androgen receptor (Homo sapiens) (P10275 whole entry, looked up): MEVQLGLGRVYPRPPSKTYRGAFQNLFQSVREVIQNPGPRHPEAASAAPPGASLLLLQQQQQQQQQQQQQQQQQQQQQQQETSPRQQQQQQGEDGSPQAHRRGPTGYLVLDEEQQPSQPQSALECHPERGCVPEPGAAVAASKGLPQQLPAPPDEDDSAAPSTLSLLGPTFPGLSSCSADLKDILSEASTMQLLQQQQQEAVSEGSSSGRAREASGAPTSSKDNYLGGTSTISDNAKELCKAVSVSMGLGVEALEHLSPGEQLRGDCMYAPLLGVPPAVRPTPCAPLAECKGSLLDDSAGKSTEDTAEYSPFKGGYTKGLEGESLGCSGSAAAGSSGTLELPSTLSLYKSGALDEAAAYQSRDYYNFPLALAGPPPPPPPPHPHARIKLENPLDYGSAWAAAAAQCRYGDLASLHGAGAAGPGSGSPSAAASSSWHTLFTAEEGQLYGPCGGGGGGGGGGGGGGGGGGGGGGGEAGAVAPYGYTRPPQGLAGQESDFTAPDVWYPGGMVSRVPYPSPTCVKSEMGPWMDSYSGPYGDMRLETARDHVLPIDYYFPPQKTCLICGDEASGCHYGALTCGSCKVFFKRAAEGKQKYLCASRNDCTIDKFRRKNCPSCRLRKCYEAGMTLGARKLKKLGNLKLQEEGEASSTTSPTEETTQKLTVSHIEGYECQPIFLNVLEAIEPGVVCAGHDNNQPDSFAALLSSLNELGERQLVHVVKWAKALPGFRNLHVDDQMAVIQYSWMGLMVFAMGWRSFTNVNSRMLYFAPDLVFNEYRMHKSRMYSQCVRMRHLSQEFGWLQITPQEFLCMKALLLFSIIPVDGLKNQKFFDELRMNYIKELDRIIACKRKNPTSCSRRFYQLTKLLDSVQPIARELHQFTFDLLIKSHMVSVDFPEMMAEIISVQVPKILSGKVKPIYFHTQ

On to `CCCOC(OCCC)OCCC`, for which the outcome in assay [1], in assay [2], in assay [3], in [4], in assay [5] and in assay [6] was inactive. The compound was classed as inactive in assay [7], in [8], in assay [10] and in assay [11]. Further, the Potency result in assay [9], in assay [12], in [13], in assay [14], in [15] and in assay [16] was “inactive” throughout.
With `O=C(O)c1cc(Cl)cc([N+](=O)[O-])c1Cl`, the compound was classed as inactive in [1], in assay [2], in [3], in assay [4], in assay [5] and in assay [6]. Further, the outcome in [7], in assay [8], in assay [10], in [11], in assay [18] and in assay [19] was inactive. Moreover, the Potency result in assay [9], in [12], in [13], in assay [14], in assay [15] and in assay [17] was “inactive” each time. Moreover, the Potency result in assay [16] and in assay [20] was “inactive” throughout.
Regarding `O=C(Nc1ccc(Cl)c(Cl)c1)C1CC1`, the call in assay [1], in assay [2], in assay [3], in assay [4], in [5] and in assay [6] was inactive. In addition, the compound was classed as inactive in assay [7], in assay [8], in assay [10], in assay [11], in assay [18] and in assay [19]. The Potency entry in assay [9], in [15] and in assay [16] was “inactive” in each case. In addition, the Potency in [12] is 29.8 µM (active); in [13], 26.6 µM (active); in assay [14], 29.8 µM (active); in assay [17] it was 19 µM (active); in assay [20], 29.8 µM (active).
For `CCCCNc1ccc(C(=O)OCCN(C)C)cc1`, in assay [1], the fluorescence, % of fluorescein is -0.108% [at 18.6 µM]. Further, the fluorescence, % of fluorescent control in assay [2] was 0.0181% [at 18.6 µM]; in assay [4] it was -0.282% [at 18.6 µM]; in assay [6] it was 0.0923% [at 18.6 µM]; in assay [8], 0.0537% [at 18.6 µM]. Moreover, the activity change in assay [3] is -0.0203% [at 18.6 µM]. Moreover, in assay [5], the fluorescence, % of Rose Bengal was 0.315% [at 18.6 µM]. Moreover, the fluorescence, % of fluorescein control in assay [7] was -0.0132% [at 18.6 µM]. In addition, the Potency result in [9], in assay [15] and in assay [16] was “inactive” in each case. Moreover, the compound was called inactive in assay [10] and in assay [11]. In addition, the values for the Potency in [12], in assay [13] and in assay [14] were 5.07 µM (active), 2.85 µM (active) and 5.07 µM (active), respectively.
For `OCCCCC(O)CO` (stereo unspecified), the compound was called inactive in [1], in assay [2], in assay [3], in assay [4], in [5] and in assay [6]. In addition, the outcome in assay [7], in [8] and in [11] was inactive. For the same compound, the Potency result in assay [9], in assay [12], in [13], in assay [14], in assay [15] and in assay [16] was “inactive” each time.
With `C[Si](C)(C)C`, the compound was classed as inactive in assay [1], in assay [2], in assay [3], in [4], in [5] and in assay [6]. Moreover, the outcome in assay [7], in assay [8] and in [11] was inactive. The Potency entry in assay [9], in [12], in [13], in assay [14], in assay [15] and in assay [16] was “inactive” throughout.
For `CCCCCCOC(=O)CC`, the compound was classed as inactive in [1], in assay [2], in assay [3], in assay [4], in assay [5] and in [6]. In addition, the compound was called inactive in assay [7], in assay [8] and in [11]. The Potency entry in [9], in assay [12], in [13], in assay [14], in assay [15] and in assay [16] was “inactive” throughout.
For the compound `O=C(OCC(COC(=O)c1cccnc1)(COC(=O)c1cccnc1)COC(=O)c1cccnc1)c1cccnc1`, the call in assay [1], in assay [2], in assay [3], in [4], in assay [5] and in assay [6] was inactive. Moreover, the outcome in assay [7], in assay [8], in assay [10], in assay [18] and in [19] was inactive. The Potency entry in [9], in assay [12], in assay [13], in assay [15], in [17] and in assay [16] was “inactive” throughout. Moreover, the Potency entry in assay [20] is “inactive”.
Regarding `CCCCCCCCSCC`, the call in [1], in assay [2], in assay [3], in assay [4], in [5] and in assay [6] was inactive. The call in assay [7], in assay [8] and in [11] was inactive. For the same compound, the Potency result in assay [9], in [13], in [14], in assay [15] and in assay [16] was “inactive” in each case.
Regarding `O=C(c1ccc(O)cc1)c1ccc(O)c(O)c1O`, the outcome in assay [1], in [2], in [3], in [4], in [5] and in assay [6] was inactive. For the same compound, the call in assay [7], in assay [8] and in [11] was inactive. Further, the Potency result in assay [9] and in assay [15] was “inactive” in each case.
As to `CC(CN)CC(C)(C)CCN` (stereo unspecified), the outcome in assay [1], in [2], in assay [3], in [4], in assay [5] and in assay [6] was inactive. Besides, the compound was classed as inactive in assay [7], in assay [8] and in assay [10]. Moreover, the Potency result in [9] and in assay [15] was “inactive” in each case. Also, the Potency is 44.4 µM (active) in assay [12], 44.4 µM (active) in [14] and 6.27 µM (active) in assay [16].
Take `BrCc1cccc(Oc2ccccc2)c1`: the result in assay [1], in [2], in assay [3], in [4], in assay [5] and in [6] was inactive. Moreover, the outcome in assay [7], in assay [8], in assay [11] and in assay [19] was inactive. The Potency entry in assay [9], in assay [15], in [17] and in assay [20] was “inactive” each time.
With `CC(CC=O)CCCC(C)(C)O` (stereo unspecified), the result in assay [1], in assay [2], in [3], in [4], in assay [5] and in assay [6] was inactive. Besides, the compound was classed as inactive in assay [7], in assay [8], in [11], in [18] and in [19]. The Potency entry in [9], in assay [12], in assay [15], in [17], in assay [16] and in [20] was “inactive” throughout.
Turning to `CC(C)CC(=O)O`, the compound was classed as inactive in assay [1], in assay [2], in assay [3], in assay [4], in [5] and in [6]. For the same compound, the result in assay [7], in assay [8] and in assay [10] was inactive. Besides, the Potency result in assay [9], in [15] and in assay [16] was “inactive” throughout.
In the case of `CC(C)(C)c1n[nH]c(=S)n(N)c1=O`, the compound was called inactive in [1], in assay [2], in [3], in assay [4], in assay [5] and in assay [6]. The outcome in assay [7], in assay [8] and in [10] was inactive. Further, the Potency result in [9], in assay [13], in [14], in assay [15] and in [16] was “inactive” each time.
As to `O=C1O[C@@H]2[C@@H](O)[C@H](O)O[C@@H]2[C@H]1O`, the call in [1], in assay [2], in [3], in assay [4], in [5] and in [6] was inactive. Further, the compound was classed as inactive in [7], in [8] and in assay [11]. Further, the Potency entry in [9], in assay [12], in assay [13], in assay [14], in [15] and in assay [16] was “inactive” each time.

(Values after PubChem BioAssay (Tox21).)
